Screening data (PubChem BioAssay)
In the library only some 11% were active in any assay of this set; here they are far more common.
NS1 inh: influenza NS1 inhibition; Potency, µM (series often up to 46.1 µM), for the others: at the highest dose activity, positive = more growth; 270,000 tested, 0.4% active; AID 2326; calls by dose curve; further: actives are rising curves; nearly all actives have a fitted effect of over 50% in size
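OD600 was taken as the measure of yeast growth restored by compound in an NS1-expressing S. cerevisiae strain. Cells had been washed out of glucose medium and diluted 1:100 into galactose -URA medium, pH 6.0.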
Sm TGR block: S. mansoni TGR enzyme inhibition. purified TGR, DTNB reduction, TNB absorbance 405 nm. Potency, µM (titrated, usually from 114 µM), for inactives: top-dose activity change, negative = inhibition, actives largely listed as inhibitors. 360,000 tested, 3% active. AID 485364; further: on the % scale 0 is the no-effect control and ±100 the full control effect; nearly all actives have a fitted effect of over 60% in size
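Kinetic colorimetric format: TGR-catalysed, NADPH-driven DTNB reduction monitored via TNB absorbance. Enzyme dispensed at 20 nM; compound exposure 15 min at room temperature before reaction start.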
Pf growth 48h: inhibits P. falciparum growth in the first generation, 48 h. Potency, µM (doses to about 28.7 µM), inactives show at the top dose activity change, negative = inhibition, most hits filed as inhibitors. 310,000 tested, 5.9% active. P. falciparum luciferase growth in erythrocytes, 48 h. AID 504832; further: on the % scale 0 is the no-effect control and ±100 the full control effect
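Firefly luciferase activity from engineered P. falciparum reports growth; inhibitors lower the luminescent signal. Cultures contained 2% hematocrit erythrocytes at 0.1% final parasitemia.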
Pf growth 96h: P. falciparum growth inhibition at 96 hour, primary screen for plastid delayed-death inhibitors. P. falciparum luciferase reporter growth, 96 h. Potency, µM (doses to about 28.7 µM), inactives show top-dose activity change, negative = inhibition, usual class: inhibitors. 320,000 tested, 6.9% active. AID 504834; further: on the % scale 0 is the no-effect control and ±100 the full control effect
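96 h incubation, 37 C, 5% CO2, of luciferase-reporter P. falciparum-infected RBCs (2% hematocrit, 0.05% parasitemia final) with test compounds; endpoint luminescence.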
AMA1 RON2 block: inhibitors of Plasmodium falciparum AMA1-RON2 interaction; AlphaScreen AMA1-biotinylated RON2 peptide binding; Potency, µM (series often up to 58.2 µM), inactives show at the top dose activity change, negative = inhibition, most hits filed as inhibitors; 360,000 tested, 0.2% active; AID 720542;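 further: 0% = vehicle wells and -100% = peptide control; nearly all actives have a fitted effect of over 45% in size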
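AMA1 (3D7) with his tag at 25 nM final met compounds first, then biotinylated RON2 peptide at 25 nM; detection used donor plus acceptor beads, 10 µg/mL apiece, read by AlphaScreen after 30 min at room temperature.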
Numbers without * were called inactive. Unless noted, the call rests on the fitted dose curve; in most records, active means well fitted curve in the direction sought with a large enough effect; inconclusive means small, poorly fitted or top-dose-only effect, or another doubt; inactive means no such curve, though single readings can be large; an effect the other way counts as inactive or inconclusive. Potency means the concentration at half of the fitted maximal effect.

Screening CCC(NC(=S)NC1CCCCC1)c1ccc(C)cc1 (centres undefined) returned NS1 inh -87%, Sm TGR block 58%, Pf growth 48h inconclusive and Pf growth 96h 7.4µM*.
Cc1cc(=O)n(Cc2ccc(F)cc2Cl)c2c1c(C)nn2-c1ccccc1 was read as Sm TGR block 4%.
For Cc1ccc(OCCn2ncc3ccccc3c2=O)c(C)c1 the results were NS1 inh -9%, Sm TGR block 2%, Pf growth 48h -22%, Pf growth 96h -23% and AMA1 RON2 block 12%.
COc1ccc(C(=O)Nc2cc(C)on2)cc1OC was read as NS1 inh 1%, Sm TGR block -10%, Pf growth 48h 24%, Pf growth 96h 104% and AMA1 RON2 block 1%.
Screening COc1cc(C(=O)N2CCC(NC(=O)C(Cc3ccccc3)NC(C)=O)CC2)cc(OC)c1OC (centres undefined) returned NS1 inh -4%, Sm TGR block -1%, Pf growth 48h inconclusive, Pf growth 96h 12µM* and AMA1 RON2 block 11%.
Screening COc1ccc(Nc2cc(C(=O)NCCc3ccc(C)cc3)c3ccccc3n2)c(OC)c1 returned Sm TGR block 8%.
COc1cc(OC)cc(-c2cc3nc4c(c(N5CCN(c6ncccn6)CC5)n3n2)CCCC4)c1 was read as NS1 inh -48%, Sm TGR block -1%, Pf growth 48h 1.3µM*, Pf growth 96h 5% and AMA1 RON2 block 10%.
Screening O=C(CC1C(=O)NCCN1Cc1ccc(Cl)c(F)c1)NCCc1cccnc1 (centres undefined) returned NS1 inh 1%, Sm TGR block 45µM*, Pf growth 48h 9%, Pf growth 96h 12% and AMA1 RON2 block 12%.
For O=C(Nc1ccc2c(c1)OCO2)c1nn(-c2ccccc2)c(=O)c2ccccc12 the results were NS1 inh -15%, Sm TGR block -8%, Pf growth 48h 12µM*, Pf growth 96h 13µM* and AMA1 RON2 block 29%.
`COc1ccc(/C=C/C(=O)c2ccc([N+](=O)[O-])o2)cc1OC` gave Sm TGR block 6.3µM*, Pf growth 48h 12µM*, Pf growth 96h inconclusive and AMA1 RON2 block -6%.
`CCN(C(=O)CSc1nncn1-c1ccccc1)C1CCS(=O)(=O)C1` (centres undefined) gave Sm TGR block 2%, Pf growth 48h 0%, Pf growth 96h 27% and AMA1 RON2 block 37%.
For CC1CCCN(C(=O)CCS(=O)(=O)c2cc3c(cc2Cl)NC(=O)CO3)C1 (centres undefined) the results were NS1 inh 7%, Sm TGR block 12%, Pf growth 48h 19%, Pf growth 96h inconclusive and AMA1 RON2 block 21%.
`CCN1CCN(Cc2ccc(NC(=O)c3ccc(C)c(NC(=O)c4nccnc4N)c3)cc2C(F)(F)F)CC1` gave NS1 inh -8%, Sm TGR block 16%, Pf growth 48h 5.2µM*, Pf growth 96h 2.6µM* and AMA1 RON2 block 48%.
For CCn1cc([N+](=O)[O-])c(=O)c2cc(F)c(N3CCOCC3)cc21 the results were NS1 inh 6%, Sm TGR block -8%, Pf growth 48h inconclusive, Pf growth 96h inconclusive and AMA1 RON2 block -7%.
Screening O=C(Nc1ccc2c(c1)OCO2)c1cccs1 returned NS1 inh -40%, Sm TGR block -2%, Pf growth 48h 53%, Pf growth 96h 7% and AMA1 RON2 block 3%.
Cc1ccccc1C(=O)Oc1cc(N)n(S(C)(=O)=O)n1 was read as NS1 inh -1%, Sm TGR block 0%, Pf growth 48h 17%, Pf growth 96h inconclusive and AMA1 RON2 block -7%.
CC(=O)C1=C(C)Nc2ncnn2C1c1ccccc1Cl (centres undefined) was read as NS1 inh -1%, Sm TGR block 7%, Pf growth 48h 12%, Pf growth 96h 0.52µM* and AMA1 RON2 block -1%.
`CC(C)CC(COCc1cccc(Cl)c1)N1CCN(C(=O)c2ccc(C(F)(F)F)cc2)CCC1=O` (centres undefined) gave NS1 inh 1%, Sm TGR block -16%, Pf growth 48h 13µM*, Pf growth 96h 7.4µM* and AMA1 RON2 block 9%.
`COc1ccc(CCNC(=O)CNC(=O)c2nn(-c3ccc(OC)c(OC)c3)c(=O)c3ccccc23)cc1OC` gave NS1 inh -17%, Sm TGR block -8%, Pf growth 48h 9.3µM*, Pf growth 96h 60% and AMA1 RON2 block -16%.
For CC(C)(C)c1ccc(C(=O)Nc2nnc(C3=COCCO3)o2)cc1 the results were NS1 inh -7%, Sm TGR block -2%, Pf growth 48h 15µM*, Pf growth 96h 9.3µM* and AMA1 RON2 block 82%.
`CN(Cc1ccccc1)C(=O)c1ccco1` gave NS1 inh 2%, Sm TGR block 1%, Pf growth 48h 17%, Pf growth 96h 12µM* and AMA1 RON2 block -11%.
Screening COC(=O)[C@@]1(Cc2ccc(OC)cc2)[C@H]2c3cc(C(=O)N(C)C)n(Cc4ccc(OC(F)(F)F)cc4)c3C[C@H]2CN1C(=O)c1ccccc1 returned NS1 inh inconclusive, Sm TGR block -14%, Pf growth 48h inconclusive, Pf growth 96h 3.3µM* and AMA1 RON2 block -21%.
Screening CC1=C(C(=O)Nc2cc(Cl)ccc2C)C(c2sccc2C)n2ncnc2N1 (centres undefined) returned Sm TGR block 4%.
For Cc1ccc(S(=O)(=O)NC(C)C(c2cccs2)N2CCN(C)CC2)cc1 (centres undefined) the results were NS1 inh -1%, Sm TGR block -20%, Pf growth 48h -21%, Pf growth 96h 10µM* and AMA1 RON2 block -10%.
For CCOC(=O)c1cc(CC)sc1N1C(=O)CC(Sc2ccccc2C(=O)O)C1=O (centres undefined) the results were Sm TGR block 14µM*, Pf growth 48h -6%, Pf growth 96h -2% and AMA1 RON2 block 22%.
`CCOC(=O)/C=C(\C)N1N=C(c2ccccc2)CC1c1ccccc1` (centres undefined) gave Sm TGR block inconclusive, Pf growth 48h 112%, Pf growth 96h 18% and AMA1 RON2 block 31%.
Screening COc1ccc(OCC(=O)Nc2ccccc2N2CCCCC2)cc1 returned NS1 inh -42%, Sm TGR block -1%, Pf growth 48h inconclusive, Pf growth 96h -22% and AMA1 RON2 block 6%.
`CCN(C(=O)COC(=O)/C=C/c1c(C)nn(-c2ccccc2)c1C)C1CCS(=O)(=O)C1` (centres undefined) gave NS1 inh -9%, Sm TGR block 31%, Pf growth 48h -3%, Pf growth 96h -9% and AMA1 RON2 block 5%.
`COc1ccc(CN2CCC[C@]3(N[C@H](c4ccc(C)cc4)[C@@H]4C(=O)N(Cc5ccccc5)C(=O)[C@@H]43)C2=O)cc1` gave AMA1 RON2 block -8%.
For O=C(CSCc1ccco1)c1ccc(Cl)s1 the results were NS1 inh 11%, Sm TGR block 28µM*, Pf growth 48h 103% and Pf growth 96h 12µM*.
Screening O=c1c(Cl)c(Cl)cnn1Cc1nnc(-c2ccccc2Br)o1 returned Sm TGR block 6.3µM*, Pf growth 48h 5%, Pf growth 96h -5% and AMA1 RON2 block 6%.
COC(=O)C[C@@H]1C=C[C@@H](NC(=O)C2CCC2)[C@@H](CO)O1 was read as AMA1 RON2 block 0%.
